Compounds with a hit are over-represented: about 5.3% of the library has one in this group of screens.
HP1b chromo inh: blocks HP1-beta chromodomain binding to methylated histone tails. Potency, µM (doses to about 114 µM), for the others: at the highest dose activity change, negative = inhibition, most hits filed as inhibitors. AlphaScreen HP1-beta / biotin-H3K9me3 peptide binding. 390,000 tested, 0.56% active. P83916. AID 540317; further: potency means the concentration at half of the fitted maximal effect; nearly all actives have a fitted effect of over 70% in size
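Compound inhibition of the preformed complex between 50 nM HP1-beta and 50 nM biotinylated H3K9me3 peptide was read by AlphaScreen. Buffer was PBS pH 7.4 with 0.01% Tween-20. Incubations ran 30 min at room temperature, with 10 ug/mL donor/acceptor beads.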
Six1-Eya2 inh: Six1/Eya2 interaction inhibition; 360,000 tested, 0.56% active; Q15475+O00167; AlphaScreen GST-Six1/His-Eya2 binding, biochemical; active compounds read low; activity change, % (concentration not given with the values); AID 651725; in the data active means activity change below about -65%; inconclusive means mostly about -30% to -63%; further: on the % scale 0 is the no-effect control and ±100 the full control effect
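Six1/Eya2 binding was read as AlphaScreen signal after compounds were pinned into GST-Six1 plus His-tagged Eya2 (5X stock 250/500 nM) in pH 8.0 Tris/NaCl/TCEP buffer, beads added, then incubated 1 h, 37 C, dark.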
BAZ2B block: BAZ2B (human) inhibition; AlphaScreen BAZ2B-H3K14Ac peptide displacement; Potency, µM (series often up to 114 µM), for inactives: top-dose activity change, negative = inhibition, actives largely listed as inhibitors; 360,000 tested, 4.4% active; Q9UIF8; further: potency means the concentration at half of the fitted maximal effect; on the % scale 0 is the no-effect control and ±100 the full control effect; nearly all actives have a fitted effect of over 60% in size
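BAZ2B 50 nM plus b-H3(5-23)K14Ac 50 nM, PBS pH 7.4/0.01% Tween-20, 30 min RT; compound added (max 110 uM), 30 min RT; streptavidin donor/Ni-chelate acceptor beads 10 ug/mL final, 20 min dark; AlphaScreen read.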
JMJD2A Tudor inh: JMJD2A Tudor domain (human) inhibition. 390,000 tested, 4.4% active. AID 504339. AlphaScreen JMJD2A-Tudor / H3K4me3 peptide binding. Potency, µM (series often up to 114 µM), inactives show top-dose activity change, negative = inhibition, hits mostly inhibitors; further: potency means the concentration at half of the fitted maximal effect; on the % scale 0 is the no-effect control and ±100 the full control effect; nearly all actives have a fitted effect of over 50% in size
TDP1 inh: inhibitors of human tyrosyl-DNA phosphodiesterase TDP1. 350,000 tested, 0.28% active. Q9NUW8. recombinant TDP1, AlphaScreen DNA substrate cleavage. Potency, µM (series often up to 130 µM), for inactives: at the highest dose activity change, negative = inhibition, most hits filed as inhibitors; further: potency means the concentration at half of the fitted maximal effect; on the % scale 0 is the no-effect control and ±100 the full control effect; nearly all actives have a fitted effect of over 40% in size
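Recombinant human Tdp1 (E. coli-expressed, 1 nM final) preincubated with compounds 15 min at room temperature, then 5'-biotin/3'-phosphotyrosine-FITC DNA substrate (15 nM final) added for 5 min. AlphaScreen beads (10 ug/ml final) added 10 min; cleavage lowers signal.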
CtBP-E1A blk: blocks the CtBP interaction with E1A. AlphaScreen GST-E1A/His-CtBP binding, 1536-well; active compounds read low. activity change, % (no concentration beside the values). 340,000 tested, 0.49% active; in the data active means activity change below about -65%; inconclusive means mostly about -30% to -63%; further: on the % scale 0 is the no-effect control and ±100 the full control effect
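GST-E1A and His-tagged CtBP (125 nM each as 5X stock) were preincubated with pin-transferred compound for 2 h at 37 °C in the dark, then glutathione donor and nickel acceptor beads were added for 1 h before AlphaScreen reading.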
* = called active by the depositor; ? = inconclusive; . = no result shown; [ ] = remark or other dose. Unless noted, the call rests on the fitted dose curve; in most records, active means well fitted inhibition curve with a large enough effect; inconclusive means small, poorly fitted or top-dose-only effect; inactive means no such curve, though single readings can be large or run the other way.

SMILES	HP1b chromo inh	Six1-Eya2 inh	BAZ2B block	JMJD2A Tudor inh	TDP1 inh	CtBP-E1A blk
Oc1c(Cl)cc(Cl)c2c1NCCC2	50.1µM*	?	?	56.2µM*	9.5%	3.6
COCCCNC(=S)NNC(=O)c1ccccn1	20.9%	-92.7*	3.55µM*	20µM*	6.2%	-87.1*
COc1ccc(CN2CCn3ncc(C(=O)Nc4ccccc4)c3C2=O)cc1	21.5%	8.3	-32.1%	-2.0%	1.0%	-0.6
Cc1ccc(Cn2c(SCc3cccnc3)nc3c2c(=O)n(C)c(=O)n3C)cc1	17.7%	1.2	-7.5%	-18.0%	4.9%	1.1
Cc1nn(C(C)c2nc(-c3ccccc3)no2)c(C)c1[N+](=O)[O-] (stereo unspecified)	42.6%	6.6	?	0.6%	-3.1%	0.2
COc1ccccc1OC(C)C(=O)Nc1c(C(=O)c2ccc(Cl)cc2)oc2ccccc12 (stereo unspecified)	41.9%	.	-0.8%	6.2%	-2.1%	.
CCOC(=O)c1cccc(NC(=O)Cn2c(=O)nc(-c3ccccc3F)c3cc(Cl)ccc32)c1	14.0%	.	-1.7%	-6.0%	6.2%	.
O=[N+]([O-])c1ccc(/C=N/Nc2ncc(-c3ccccc3)cn2)cc1	3.1%	4.1	-19.4%	-9.0%[11.4 µM]	6.0%	.
CCN1CCN(CCOCCOc2ccccc2)CC1	?	7.5	79.4µM*	17.8µM*	1.5%	.
COc1ccc(CN2CCN(Cc3ccco3)CC2)cc1OC	?	-0.5	28.2µM*	20µM*	.	.
CCOC(=O)c1c(CN2CCN(C)CC2)n(C)c2cc(Br)c(OC)cc12	7.2%	-17.5	-5.8%	-26.1%	-1.1%	-16.7
CCOC(=O)c1noc2ncn(Cc3ccc([N+](=O)[O-])cc3)c(=O)c12	9.9%[57 µM]	.	0.6%	-6.1%	4.1%	.
CCN(CC)c1ccc(-c2nc3cnccn3c2NC2CCCC2)cc1	?	5.0	-5.1%	79.4µM*	7.8%	-1.3
COc1cc(-c2nc(SCC(=O)Nc3ccc4c(c3)OCO4)c(-c3ccccc3)[nH]2)cc(OC)c1OC	?	.	?	?	7.5%	.
CCOC(=O)c1ccc(NC(=O)C2CCCN(c3ccc(Sc4ccc(C)cc4)nn3)C2)cc1 (stereo unspecified)	33.6%	.	-1.6%	-10.2%	-3.6%	.
C=CCN1CCN(C(c2ccc(Cl)cc2)c2nnnn2CCc2ccc(OC)c(OC)c2)CC1 (stereo unspecified)	73.0%	-0.5	-5.7%	1.2%	-2.8%	-2.2
Cc1cccc(C(C)C)c1NC(=O)C1CCCN1S(=O)(=O)c1cccc2nsnc12 (stereo unspecified)	25.8%	.	-13.1%	-16.2%	1.2%	.
CCOc1c(Br)cc(CNc2ccc(N3CCOCC3)cc2)cc1OC	?	?	25.1µM*	50.1µM*	8.0%	?
Cc1cc(C)cc(C(=O)NCC(=O)OCC(=O)N2c3ccccc3NC(=O)C2(C)C)c1	32.2%	6.1	44.7µM*	-1.4%	?	8.7
COc1cc(/C=N/NC(=O)c2ccoc2C)ccc1O	24.1%	-5.2	8.2%	3.0%	1.9%	-6.4
CCOc1ccc(N2CC(C(=O)OCC(=O)c3ccc(OC)cc3)CC2=O)cc1 (stereo unspecified)	7.1%	6.9	-12.4%	56.2µM*	.	21.1
CCOC(=O)c1c(C)c(C(=O)NCc2ccc(Cl)cc2)c(C)n1CC	11.9%	.	-1.3%	-18.9%	1.0%	.
CC(C1CC2CCC1C2)n1c(-c2ccco2)n[nH]c1=S (stereo unspecified)	?	-4.4	?	20µM*	0.0%	-21.0
CCOC(=O)c1ccc(CN(Cc2ccc(F)cc2)S(=O)(=O)c2ccc(F)c(C(=O)Nc3ccc(Cl)cc3F)c2)cc1	38.9%	.	7.3%	2.8%	7.8%	.
COc1ccc(C2c3cc(OC)c(OC)cc3Cc3c4cc(OC)c(OC)cc4cc[n+]32)cc1OC (stereo unspecified)	.	.	.	.	6.9%	.
SMILES	HP1b chromo inh	Six1-Eya2 inh	BAZ2B block	JMJD2A Tudor inh	TDP1 inh	CtBP-E1A blk
COc1ccc(N2CCN(CC(=O)Nc3nc(C)cs3)CC2)cc1	39.8µM*	-16.3	11.2µM*	5.62µM*	.	-0.7
CC(SC1=NS(=O)(=O)c2ccccc21)C(=O)O (stereo unspecified)	?	.	.	28.2µM*	-0.5%	.
C#CCOCCOCCOCCNc1nc(N2CCN(C(=O)C(Cc3cc4ccccc4[nH]3)n3cc(C(N)Cc4ccc(O)cc4)nn3)CC2)nc(N2CCN(C(=O)C(CCC(=O)O)n3cc(C(N)C(C)CC)nn3)CC2)n1 (stereo unspecified)	-6.5%	-20.4	31.6µM*	44.7µM*	-0.2%	-23.8
O=C(CSc1nc2ccccc2o1)N/N=C/c1ccccc1	54.8%	-7.1	-18.3%	8.5%[57.1 µM]	-1.2%	-9.3
Cc1ccc(C)c(N2CCN(C(=O)c3cn(CC(C)C)c(=O)c4c3c3ccccc3n4C)CC2)c1	-1.4%	.	-13.6%	-33.8%	0.0%	.
CCCNS(=O)(=O)c1ccc(CCC(=O)N2CCN(CC)CC2)cc1	9.9%	5.8	12.4%	-12.2%	1.9%	2.8
O=C(CN1CCSCC1)N/N=C/c1cccc(Cl)c1	59.6%	-2.9	50.1µM*	?	-2.4%	.
N#Cc1ccc(N=c2ssnc2Cl)cc1	7.08µM*	0.9	35.5µM*	22.4µM*	2.1%	-3.5
COc1cc(N=Cc2c(CO)cnc(C)c2O)cc(OC)c1OC	38.6%	-3.4	-26.6%	?	4.3%	.
COc1cc(CN2CCCCCC2)cc(OC)c1	32.4%	13.0	0.0%	-5.5%	3.3%	9.4
CCCCCCCCSc1nnc2[nH]c(=O)cc(N)n12	-17.3%	29.6	-19.4%	11.2µM*	3.7%	1.6
O=c1c(-c2cccc([N+](=O)[O-])c2)[n+]([O-])c2ccccc2n1O	-0.6%	2.4	?	56.2µM*	.	2.0
O=C(CSc1nnc(-c2ccco2)o1)NC(=O)Cc1ccccc1	15.9%	-3.0	79.4µM*	-17.4%	.	-2.0
COCCCN1C(=O)C(=O)/C(=C(/O)c2ccc(OCC(C)C)cc2C)C1c1cccnc1 (stereo unspecified)	14.6%	2.1	-1.3%	79.4µM*	5.6%	9.6
Cc1nc(-c2ccc(C)c(S(=O)(=O)N3CCC(C(=O)NCc4ccc(Cl)cc4)CC3)c2)no1	37.7%	.	4.3%	0.0%	-2.5%	.
CC(C)(NO)/C(=N\O)c1ccc(Cl)cc1	-7.8%	-2.4	56.2µM*	39.8µM*	-6.6%	2.7
O=C(CCn1cnc(-c2ccccc2)c1-c1ccccc1)N/N=C/c1ccc(O)cc1	?	-10.8	?	25.1µM*	11.0%	-17.2
COc1ccc(C2/C=C\CN(Cc3ccc(N(C)C)cc3)CC(=O)N2Cc2ccc(F)cc2)cc1 (stereo unspecified)	?	?	31.6µM*	25.1µM*	10.7%	-29.3
CN(C)c1ccc(N=Nc2ccccc2C(=O)OCC(=O)NCC2CCCCC2)cc1	?	-74.1*	8.91µM*	7.94µM*	2.8%	-67.6*
COc1ccc(NC(=O)c2cccs2)cc1	36.0%	23.9	-2.4%	-3.4%	1.1%	24.4
Cc1ccc(NC(=O)c2ccc(-n3c(C)nnc3C)cc2)cc1F	11.8%[57 µM]	.	0.7%	-4.8%	1.1%	.
O=c1nc2s/c(=C\c3ccc(-c4ccccc4[N+](=O)[O-])o3)c(=O)n2nc1-c1ccccc1	30.6%	-11.0	10µM*	2.8%	-2.7%	-19.5
Cn1c(=O)c2c(ncn2CCCC(=N)N2CCOCC2)n(C)c1=O	-7.9%	1.9	-2.3%	50.1µM*	0.0%	8.0
